Values without a mark were called inactive. How the calls were made is not given here.

This experiment deals with Aerobactin synthetase IucA (Klebsiella pneumoniae hvKP1). The experiment in a line: Biochemical IucA enzyme inhibition primary screen of the Spectrum library (AID 1346200).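 Further: 100% = wells without compound and 0% = wells lacking enzyme.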 The settings on record: malachite green pyrophosphate, A620, at 8 µM, hits give low values.
`COc1c2ccccc2nc2occc12`: the activity remaining is 115%.
Turning to `COC(=O)C1=CO[C@@H](O[C@@H]2O[C@H](CO)[C@@H](O)[C@H](O)[C@H]2O)[C@@H]2[C@@H](C)CC(=O)[C@]12O`, the activity remaining is 109%.
As for `Cc1cc(O)c2c(c1)C(=O)c1cccc(O)c1C2=O`, the figure is 107%; as for `O=c1c2ccccc2oc2ccc(O)cc12`, 122%; as for `CC1=C(C(=O)O)N2C(=O)[C@@H](NC(=O)[C@H](N)C3=CCC=CC3)C2SC1` (stereo partly specified), 103%.
The figure for `Oc1cc2c(cc1O)C1c3ccc(O)c(O)c3OCC1(O)C2` (stereo unspecified) is 109%; for `CC(=O)Oc1cccc2c1C(=O)c1c(OC(C)=O)cc(C(=O)O)cc1C2=O` it is 102%; for `O=C(O)CCC(=O)Nc1ccc(S(=O)(=O)Nc2nccs2)cc1` it is 116%.
As for `CCOC(=O)n1ccn(C)c1=S`, the figure is 127%.
On to `NC[C@@H]1O[C@H](O[C@@H]2[C@@H](CO)OC(O[C@@H]3[C@@H](O)[C@H](N)C[C@H](N)[C@H]3OC3O[C@H](CN)[C@@H](O)[C@H](O)[C@H]3N)[C@@H]2O)[C@H](N)[C@@H](O)[C@@H]1O` (stereo partly specified), for which the activity remaining is 99.1%.
As for `Cc1cc(-c2ccccc2)nnc1NCCN1CCOCC1`, the activity remaining was 110%.
As for `CC[C@H]1OC(=O)[C@H](C)[C@@H](O[C@H]2C[C@@](C)(OC)[C@@H](O)[C@H](C)O2)[C@H](C)[C@@H](O[C@@H]2O[C@H](C)C[C@H](N(C)C)[C@H]2O)[C@](C)(O)C[C@@H](C)/C(=N\OCOCCOC)[C@H](C)[C@@H](O)[C@]1(C)O`, the figure is 118%.
The figure for `Cc1ncc(CO)c(CO)c1O` is 102%; for `O=C1CC(c2ccc(O)cc2)Oc2ccccc21` (stereo unspecified) it is 92%.
For the molecule `CC(C)N=C(N)/N=C(\N)Nc1ccc(Cl)cc1`, the activity remaining was 102%.
The figure for `CC1=NN(c2ccccc2)C(=O)C1` is 120%; for `S=c1[nH]c2ccccc2s1` it is 99.3%; for `COc1ccc([C@@H]2CC(=O)c3c(O)cc(O[C@@H]4O[C@H](CO[C@H]5O[C@@H](C)[C@H](O)[C@@H](O)[C@H]5O)[C@@H](O)[C@H](O)[C@H]4O)cc3O2)cc1O` it is 102%.
As for `COc1ccc(-c2cc(=O)c3c(O)cc(O[C@H]4O[C@H](CO[C@@H]5O[C@@H](C)[C@H](O)[C@@H](O)[C@H]5O)[C@@H](O)[C@H](O)[C@H]4O)cc3o2)cc1`, the figure is 101%; as for `CC(=O)OCC(=O)[C@@]1(O)CCC2C3C[C@H](C)C4=CC(=O)C=CC4(C)C3[C@@H](O)CC21C` (stereo partly specified), 93.6%.
Consider `C#C[C@]1(O)CCC2C3CCC4=C(CCC(=O)C4)C3CC[C@@]21C` (stereo partly specified), for which the activity remaining is 109%.
The figure for `COC(=O)C1=CO[C@@H](O[C@@H]2O[C@H](CO)[C@@H](O)[C@H](O)[C@H]2O)[C@@H]2[C@@H](C)[C@@H](O)C[C@H]12` is 101%; for `COc1ccc(-c2coc3cc(OC(C)=O)cc(OC(C)=O)c3c2=O)cc1` it is 92.5%; for `O=c1cc(-c2ccccc2O)oc2cc(O)ccc12` it is 100%.
For `Nc1ccc(S(=O)(=O)Nc2cnc3ccccc3n2)cc1`, the activity remaining is 123%.
Regarding `CO[C@@]12[C@@H]3NC3CN1C1=C(C(=O)C(N)=C(C)C1=O)[C@@H]2COC(N)=O` (stereo partly specified), the activity remaining was 95.4%.
The figure for `NCC(=O)CCC(=O)O` is 77.6%.
The figure for `CCCCCC(=O)Cc1cc(O)cc(O)c1C(=O)Oc1cc(CC(=O)CCCCC)c(C(=O)O)c(OC)c1` is 106%; for `C#C[C@]1(OC(C)=O)CCC2C3CCC4=CC(=O)CC[C@@H]4C3CC[C@@]21C` (stereo partly specified) it is 93%; for `COc1ccc(-c2cc(=O)c3c(O)c(OC)c(O[C@H]4O[C@H](CO[C@@H]5O[C@@H](C)[C@H](O)[C@@H](O)[C@H]5O)[C@@H](O)[C@H](O)[C@H]4O)cc3o2)cc1` it is 109%.
Turning to `COc1ccc(-c2cc(=O)c3cc(OC)ccc3o2)cc1`, the activity remaining was 95.7%.
The figure for `COc1ccc2c(c1)OC/C(=C\c1ccc(OC)c(O)c1)C2=O` is 120%; for `COc1cc(C/C=C/c2ccccc2)c(OC)cc1O` it is 113%; for `CCN1CCN(C(=O)NC(C(=O)NC2C(=O)N3C(C(=O)O)=C(CSc4nnnn4C)CSC23)c2ccc(O)cc2)C(=O)C1=O` (stereo unspecified) it is 125%.
As for `COc1cc(NS(=O)(=O)c2ccc(N)cc2)nc(OC)n1`, the figure is 90.2%.
On to `Nc1ncnc2c1ncn2C1C[C@H](O)[C@@H](CO)O1` (stereo partly specified), for which the activity remaining is 125%.

The record behind these values is PubChem BioAssay.
